Source: PubChem BioAssay AID1159580 (chemical genetic matrix, 2015)
Values joined by “and” are separate entries in the source; they are usually repeats but may differ in a detail not shown here. Equal entries are not always repeated. The whole screen tested about 5,500 compounds, of which about 2,000 (36%) were called active. Inconclusive results (about 18%) are left out. Rule as the data show it: active = normalized growth mostly below about 0.91 (no sharp cut-off); inconclusive = no clear call, values can overlap the other calls; inactive = mostly above about 0.92. Some of the results follow.

Experiment: chemical genetic growth profiling, strain panel (AID 1159580);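 also: tested at 20 µM; growth read once vehicle control cultures reached saturation at 30 °C; 1 = growth at the plate median or of vehicle wells; lower values mean less growth of the strain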
Details: S. cerevisiae deletion strains, growth OD
[1] = locus YGR078C, strain PAC10, stronger effect = lower value
[2] = locus YMR263W, strain SAP30, stronger effect = lower value
[3] = locus YMR307W, strain GAS1, stronger effect = lower value
[4] = locus YNL322C, strain KRE1, stronger effect = lower value
[5] = locus YPL055C, strain LGE1, stronger effect = lower value

Measured: normalized growth

CN1CCC(OC(c2ccccc2)c2ccccc2)CC1
inactive: locus YAL013W, strain DEP1, stronger effect = lower value 0.98 | locus YAL021C, strain ccr4, stronger effect = lower value 0.974 | locus YAL026C, strain drs2, stronger effect = lower value 0.972 | locus YAL030W, strain snc1, stronger effect = lower value 0.987 | locus YBL061C, strain skt5, stronger effect = lower value 1 | locus YBR009C, strain hhf1, stronger effect = lower value 0.983 | locus YBR021W, strain FUR4, stronger effect = lower value 0.985 | locus YBR023C, strain chs3, stronger effect = lower value 1.02 | locus YBR171W, strain sec66, stronger effect = lower value 0.99 | locus YBR229C, strain ROT2, stronger effect = lower value 0.977 | locus YBR231C, strain swc5, stronger effect = lower value 0.976 | locus YBR279W, strain paf1, stronger effect = lower value 1.01 | locus YCL011C, strain gbp2, stronger effect = lower value 0.998 | locus YCL016C, strain dcc1, stronger effect = lower value 1.04 | locus YCL029C, strain bik1, stronger effect = lower value 0.995 | locus YCL061C, strain MRC1, stronger effect = lower value 1 | locus YCL069W, strain vba3, stronger effect = lower value 0.973 | locus YCR088W, strain abp1, stronger effect = lower value 0.989 | locus YDL005C, strain med2, stronger effect = lower value 0.975 | locus YDL035C, strain GPR1, stronger effect = lower value 1.03 | locus YDL040C, strain nat1, stronger effect = lower value 0.975 | locus YDL074C, strain BRE1, stronger effect = lower value 0.976 | locus YDL101C, strain DUN1, stronger effect = lower value 0.973 | locus YDL134C, strain PPH21, stronger effect = lower value 1.02 | locus YDL185W, strain tfp1, stronger effect = lower value 0.984 | locus YDL192W, strain arf1, stronger effect = lower value 0.983 | locus YDR001C, strain nth1, stronger effect = lower value 0.984 | locus YDR069C, strain doa4, stronger effect = lower value 0.977 | locus YDR101C, strain arx1, stronger effect = lower value 0.987 | locus YDR137W, strain rgp1, stronger effect = lower value 1.03 | locus YDR159W, strain sac3, stronger effect = lower value 0.969 | locus YDR162C, strain NBP2, stronger effect = lower value 1.01 | locus YDR195W, strain ref2 0.973 | locus YDR297W, strain sur2, stronger effect = lower value 0.988 | locus YDR318W, strain mcm21, stronger effect = lower value 0.978 | locus YDR334W, strain swr1, stronger effect = lower value 0.982 | locus YDR335W, strain msn5, stronger effect = lower value 0.996 | locus YDR388W, stronger effect = lower value 0.992 | locus YDR392W, strain spt3, stronger effect = lower value 0.935 | locus YDR502C, strain sam2, stronger effect = lower value 1.01 | locus YEL003W, strain gim4, stronger effect = lower value 0.956 | locus YEL037C, strain rad23, stronger effect = lower value 0.97 | locus YEL061C, strain CIN8 (second series), stronger effect = lower value 0.965 | locus YEL061C, strain CIN8, stronger effect = lower value 0.995 | locus YER015W, strain faa2, stronger effect = lower value 0.99 | locus YER016W, strain bim1, stronger effect = lower value 0.977 | locus YER110C, stronger effect = lower value 0.972 | locus YER111C, strain swi4, stronger effect = lower value 0.984 | locus YER155C, strain BEM2 (second series), stronger effect = lower value 0.977 | locus YER155C, strain BEM2, stronger effect = lower value 0.988 | locus YER167W, strain BCK2, stronger effect = lower value 0.99 | locus YFR010W, strain ubp6, stronger effect = lower value 0.963 | locus YGL078C, strain dbp3, stronger effect = lower value 0.985 | locus YGL086W, strain mad1, stronger effect = lower value 0.987 | locus YGL167C, strain pmr1, stronger effect = lower value 1 | locus YGL173C, strain kem1, stronger effect = lower value 0.994 | locus YGL227W, strain vid30, stronger effect = lower value 0.983 | locus YGL240W, strain doc1, stronger effect = lower value 0.982 | locus YGL248W, strain PDE1, stronger effect = lower value 0.964 | locus YGL253W, strain hxk2, stronger effect = lower value 0.987 | [1] 0.985 | locus YGR135W, strain pre9, stronger effect = lower value 0.951 | locus YGR252W, strain gcn5, stronger effect = lower value 0.925 | locus YHR013C, strain ard1, stronger effect = lower value 0.994 | locus YHR027C, strain rpn1, stronger effect = lower value 0.993 | locus YHR030C, strain SLT2, stronger effect = lower value 0.998 and 0.996 | locus YHR079C, strain IRE1 (second series), stronger effect = lower value 0.991 | locus YHR079C, strain IRE1, stronger effect = lower value 1.02 | locus YHR094C, strain hxt1, stronger effect = lower value 0.998 | locus YHR129C, strain ARP1, stronger effect = lower value 0.99 | locus YHR142W, strain chs7, stronger effect = lower value 1.01 | locus YHR200W, strain rpn10, stronger effect = lower value 0.987 | locus YIL066C, strain RNR3, stronger effect = lower value 1.01 | locus YIL073C, strain SPO22, stronger effect = lower value 1.01 | locus YIL125W, strain kgd1, stronger effect = lower value 0.994 | locus YIR030C, strain dcg1, stronger effect = lower value 0.984 | locus YJL092W, strain hpr5, stronger effect = lower value 0.98 | locus YJL095W, strain BCK1 (second series), stronger effect = lower value 0.988 | locus YJL095W, strain BCK1, stronger effect = lower value 0.961 and 1 | locus YJL115W, strain asf1, stronger effect = lower value 0.98 | locus YJL129C, strain trk1, stronger effect = lower value 0.984 | locus YJL134W, strain LCB3, stronger effect = lower value 0.984 | locus YJL154C, strain vps35, stronger effect = lower value 0.978 | locus YJL164C, strain tpk1, stronger effect = lower value 0.987 | locus YJL166W, strain qcr8, stronger effect = lower value 1.01 | locus YJL168C, strain set2, stronger effect = lower value 0.988 | locus YJL187C, strain SWE1 (second series), stronger effect = lower value 0.972 | locus YJL187C, strain SWE1, stronger effect = lower value 0.983 | locus YJR043C, strain POL32, stronger effect = lower value 1.03 | locus YJR066W, strain TOR1, stronger effect = lower value 0.973 | locus YKL009W, strain mrt4, stronger effect = lower value 0.974 | locus YKL068W, stronger effect = lower value 0.983 | locus YKL085W, strain MDH1 (second series), stronger effect = lower value 1 | locus YKL085W, strain MDH1, stronger effect = lower value 1 | locus YKL160W, strain elf1, stronger effect = lower value 1.03 | locus YKR001C, strain vps1, stronger effect = lower value 0.996 | locus YKR026C, strain gcn3, stronger effect = lower value 0.989 | locus YKR091W, strain srl3, stronger effect = lower value 0.991 | locus YLL001W, strain dnm1, stronger effect = lower value 1.01 | locus YLL026W, stronger effect = lower value 0.991 | locus YLL041C, strain sdh2, stronger effect = lower value 0.985 | locus YLR027C, strain aat2, stronger effect = lower value 0.995 | locus YLR039C, strain RIC1, stronger effect = lower value 1.15 | locus YLR058C, strain SHM2, stronger effect = lower value 0.992 | locus YLR102C, strain apc9, stronger effect = lower value 0.999 | locus YLR113W, strain HOG1, stronger effect = lower value 1.01 | locus YLR221C, strain rsa3, stronger effect = lower value 1.04 | locus YLR258W, strain gsy2, stronger effect = lower value 1.01 | locus YLR262C, strain YPT6 (second series), stronger effect = lower value 1.03 | locus YLR262C, strain YPT6, stronger effect = lower value 1.09 | locus YLR268W, strain sec22, stronger effect = lower value 0.992 | locus YLR320W, strain mms22, stronger effect = lower value 1.05 | locus YLR330W, strain CHS5, stronger effect = lower value 0.987 | locus YLR342W, strain FKS1 (second series), stronger effect = lower value 1.01 | locus YLR342W, strain FKS1, stronger effect = lower value 0.989 | locus YLR357W, strain rsc2, stronger effect = lower value 0.96 | locus YLR370C, strain arc18, stronger effect = lower value 1.01 | locus YLR371W, strain rom2, stronger effect = lower value 1 | locus YLR384C, strain iki3, stronger effect = lower value 0.994 | locus YLR418C, strain cdc73, stronger effect = lower value 0.956 | locus YML016C, strain PPZ1, stronger effect = lower value 0.983 | locus YML032C, strain rad52, stronger effect = lower value 1.02 | locus YML120C, strain ndi1, stronger effect = lower value 1.01 | locus YML124C, strain tub3, stronger effect = lower value 1.02 | locus YMR058W, strain fet3, stronger effect = lower value 0.978 | locus YMR078C, strain ctf18, stronger effect = lower value 0.98 | locus YMR125W, strain sto1, stronger effect = lower value 0.961 | locus YMR129W, stronger effect = lower value 0.977 | locus YMR205C, strain PFK2, stronger effect = lower value 1.03 | locus YMR223W, strain ubp8, stronger effect = lower value 0.968 | locus YMR231W, strain pep5, stronger effect = lower value 0.996 | [2] 0.971 | [3] 1.14 | locus YNL067W, strain RPL9B, stronger effect = lower value 0.974 | locus YNL071W, strain lat1, stronger effect = lower value 0.983 | locus YNL183C, strain NPR1, stronger effect = lower value 0.964 | locus YNL209W, strain ssb2, stronger effect = lower value 0.988 | locus YNL233W, strain BNI4, stronger effect = lower value 0.975 | locus YNL248C, strain rpa49, stronger effect = lower value 0.98 | locus YNL250W, strain rad50, stronger effect = lower value 0.969 | locus YNL271C, strain bni1, stronger effect = lower value 0.984 | locus YNL298W, strain CLA4, stronger effect = lower value 0.985 | locus YNL307C, strain MCK1, stronger effect = lower value 0.992 | locus YNL322C, strain KRE1 (second series), stronger effect = lower value 1.01 | [4] 1.01 | locus YNR049C, strain mso1, stronger effect = lower value 0.989 | locus YNR052C, strain pop2, stronger effect = lower value 0.984 | locus YOL006C, strain TOP1, stronger effect = lower value 0.946 | locus YOL012C, strain htz1 0.957 | locus YOL147C, strain pex11, stronger effect = lower value 0.986 | locus YOR001W, strain rrp6, stronger effect = lower value 0.937 | locus YOR061W, strain CKA2, stronger effect = lower value 1 | locus YOR069W, strain VPS5, stronger effect = lower value 0.992 | locus YOR070C, strain gyp1, stronger effect = lower value 0.998 | locus YOR080W, strain dia2, stronger effect = lower value 1 | locus YOR083W, strain WHI5, stronger effect = lower value 1.04 | locus YOR106W, strain vam3, stronger effect = lower value 1.03 | locus YOR136W, strain idh2, stronger effect = lower value 0.983 | locus YOR144C, strain elg1, stronger effect = lower value 0.983 | locus YOR184W, strain ser1, stronger effect = lower value 1.01 | locus YOR231W, strain MKK1, stronger effect = lower value 1.01 | locus YOR265W, strain rbl2, stronger effect = lower value 1.01 | locus YOR270C, strain vph1, stronger effect = lower value 0.999 | locus YOR290C, strain snf2, stronger effect = lower value 0.93 | locus YOR316C, strain cot1, stronger effect = lower value 0.985 | locus YPL051W, strain arl3, stronger effect = lower value 1.02 | [5] 0.994 | locus YPL078C, strain atp4, stronger effect = lower value 1.02 | locus YPL106C, strain sse1, stronger effect = lower value 0.985 | locus YPL240C, strain hsp82, stronger effect = lower value 1.01 | locus YPL241C, strain CIN2, stronger effect = lower value 0.991 | locus YPL256C, strain CLN2, stronger effect = lower value 1.02 | locus YPR119W, strain clb2, stronger effect = lower value 0.986 | locus YPR141C, strain kar3, stronger effect = lower value 0.965 | locus YPR163C, strain tif3, stronger effect = lower value 0.987 | locus YPR167C, strain met16, stronger effect = lower value 0.99 | strain wtn01, stronger effect = lower value 0.974

Fc1ccc(C(OCCN2CCN(CCCc3ccccc3)CC2)c2ccc(F)cc2)cc1
inactive: locus YAL040C, strain CLN3, stronger effect = lower value 1.02 | locus YER002W, strain NOP16, stronger effect = lower value 1.06 | [2] 0.997 | locus YNL175C, strain NOP13, stronger effect = lower value 0.972 | locus YNL197C, strain WHI3, stronger effect = lower value 1.08 | locus YNL224C, strain SQS1, stronger effect = lower value 1.05 | locus YOR083W, strain WHI5 (second series), stronger effect = lower value 0.903
active: locus YCL061C, strain MRC1 (second series), stronger effect = lower value 0.881 | locus YDR150W, strain NUM1, stronger effect = lower value 0.78 | locus YDR363W, strain ESC2, stronger effect = lower value 0.851 | [1] 0.868 | locus YGR229C, strain SMI1, stronger effect = lower value 0.0957 | locus YJR075W, strain HOC1, stronger effect = lower value 0.797 | [3] 0.891 | locus YNL153C, strain GIM3, stronger effect = lower value 0.661 | [4] 0.705 | [5] 0.583
